HT1080 IDH1KD tx: qHTS for induction of synthetic lethality in tumor cells producing 2HG: qHTS for the HT-1080-IDH1KD cell line; AID 686971, 2013; Potency, µM (titrated, usually from 46.1 µM), for the others: at the top dose activity, negative = toxicity, hits mostly cytotoxic; HT-1080 IDH1 knockdown viability, ATP luminescence, 48 h; 360,000 compounds, 2% hits;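 note: 0% = DMSO wells and -100% = cell-free medium wells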
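In this qHTS, HT-1080 cells depleted of IDH1 are exposed for 48 h at 37 °C to compound titrations. Toxicity is scored from CellTiter-Glo luminescence, with DMSO as full viability and medium alone as none.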
HT1080-NT tox: qHTS for induction of synthetic lethality in tumor cells producing 2HG: qHTS for the HT-1080-NT fibrosarcoma cell line | 360,000 compounds, 1.6% hits | AID 686970, 2013 | HT-1080-NT fibrosarcoma viability, CellTiter-Glo ATP luminescence, 48 h | Potency, µM (titrated, usually from 46.1 µM), for inactives: at the top dose activity, negative = less viability, most hits filed as cytotoxic;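 note: NT is the 2HG producing partner of a matched IDH1 knockdown line; 0% = DMSO-treated cells and -100% = media-only wells without cells; nearly all actives have a fitted effect of over 55% in size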
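Toxicity toward the 2HG-producing NT line was scored as %Activity, normalised to DMSO and no-cell wells, from CellTiter-Glo luminescence after 48 hours' treatment.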
SW480 rerep: A quantitative high throughput screen for small molecules that induce DNA re-replication in SW480 colon adenocarcinoma cells; SW480 DNA re-replication, Hoechst DNA content imaging, 48 h; Potency, µM (doses to about 46.1 µM), for the others: top-dose re-replication activation, actives largely listed as activators; 340,000 compounds, 1.8% hits; note: % of control where 0% means no effect; nearly all actives have a fitted effect of over 55% in size
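Treated cells incubate 48 hr (37 C, 5% CO2), are stained 40 min with Hoechst, and nuclear fluorescence is enumerated; a rise in nuclei with high DNA signal marks re-replication.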
KB-3-1 tox: qHTS assay for MDR1-selective chemotherapeutics: Primary screen using the parental adenocarcinoma cell KB-3-1 | KB-3-1 viability, CellTiter-Glo ATP luminescence, 72 h | Potency, µM (highest dose often 46.1 µM), actives largely listed as cytotoxic | 400,000 compounds, 1.4% hits; note: % is set by controls: 0 for no effect and ±100 for the full control effect; nearly all actives have a fitted effect of over 60% in size
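Using CellTiter-Glo luminescence, growth of non-resistant KB-3-1 adenocarcinoma cells is assessed 72 h after pin-tool compound addition at 37 °C. Normalized responses across the concentration series yield fitted curves.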
MCF10A rereplic: A quantitative high throughput screen for small molecules that induce DNA re-replication in MCF 10a normal breast cells. MCF 10A DNA re-replication, Hoechst nuclear intensity, 48 h. Potency, µM (doses to about 46.1 µM), for inactives: at the top dose activity, positive = re-replication, usual class: activators. 350,000 compounds, 2.9% hits; note: % of control where 0% means no effect; nearly all actives have a fitted effect of over 50% in size
KB-V1 MDR tox: qHTS assay for MDR1-selective chemotherapeutics: Primary screen using the drug-selected MDR subline cells KB-V1; KB-V1 MDR cells viability, CellTiter-Glo, 72 h; Potency, µM (series often up to 46.1 µM), most hits filed as cytotoxic; 400,000 compounds, 3.4% hits; AID 1347076, 2019; note: % is set by controls: 0 for no effect and ±100 for the full control effect; nearly all actives have a fitted effect of over 60% in size
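Cytotoxicity via CellTiter-Glo luminescence after 72 h compound exposure at 37 degrees C. Cells: drug-selected KB-V1 line, DMEM phenol-red free plus 10% FBS. Compounds tested at multiple concentrations; normalized data fitted to concentration-effect curves.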
An asterisk follows results filed as active; i = inactive; ? = inconclusive; . = no result given. A selection: hits, their analogues and other compounds. The true share with any hit is near 7.9%. Calls come from the whole dose curve; as a rule, active = well fitted curve in the direction sought with a large enough effect; inconclusive = small, poorly fitted or top-dose-only effect, or another doubt; inactive = no such curve, though single readings can be large; an effect the other way counts as inactive or inconclusive. Potency is the fitted concentration of half-maximal effect.

SMILES	HT1080 IDH1KD tx	HT1080-NT tox	SW480 rerep	KB-3-1 tox	MCF10A rereplic	KB-V1 MDR tox
Cn1c(-c2ccc(F)cc2)cc2onc(-c3c(F)cccc3Cl)c2c1=O	4%	6%	-2%	i	2.3µM*	i
COC(=O)[C@]1(C)N[C@H](CN(C)C(=O)C2CCCCC2)[C@@H]2C(=O)N(C)C(=O)[C@@H]21	-2%	0%	-19%	i	25%	i
CCCCCC(=O)Nc1nc2ccccc2[nH]1	?	?	?	23µM*	21%	?
CC(C)CCOc1ccc(CC(=O)NO)cc1	.	.	.	i	.	i
COc1ccc(OC)c2[nH]c(=O)c(CCNS(=O)(=O)c3ccccc3)cc12	16%	-1%	-5%	i	-9%	16µM*
Cc1cc(C)n2nc(SCC(=O)NC(=O)c3ccccc3Cl)nc2n1	0%	0%	-6%	.	?	.
Cc1ccc(C)c(N2CCN(C3CCCCC3NS(=O)(=O)c3ccccc3)CC2)c1 (centres undefined)	0%	9%	27%	16µM*	?	i
CCCCN1C(=O)/C(=C2/Sc3ccccc3N2C)S/C1=N\c1ncn[nH]1	14%	-1%	15µM*	?	15%	?
CCN(C(=O)Cn1c(=O)n(CC2CCC(C(=O)NC)CC2)c(=O)c2sccc21)c1ccccc1 (centres undefined)	.	.	.	i	.	i
CN(CC(=O)Nc1ccc2c(c1)OCCO2)S(=O)(=O)c1ccc(Br)s1	-3%	2%	-4%	i	25%	i
NCc1ccccc1Sc1ccccc1CO	.	.	1%	.	1%	.
N=c1c(C(=O)NCCc2ccccc2)cc2c(=O)n3ccccc3nc2n1Cc1ccco1	?	?	18µM*	i	9.2µM*	?
CCOC(=O)c1c(NC(=O)c2ccccc2N(C)S(=O)(=O)c2ccccc2)sc2c1CCCC2	9.2µM*	?	5.2µM*	2.9µM*	?	5.8µM*
CCN(CC)Cc1c(O)c(Cl)cc2c(C)cc(=O)oc12	2%	2%	1%	i	?	i
Cc1ccc(-n2ccnc(NCCc3ccc(S(N)(=O)=O)cc3)c2=O)cc1C	.	.	.	i	.	i
C[C@H](NC(=O)c1cc2c([nH]c3ccccc32)c(-c2ccccc2)n1)C(=O)O	-1%	-15%	-5%	i	-16%	?
CCN(CC(=O)NC1CCS(=O)(=O)C1)C(=O)c1ccc(OC)c([N+](=O)[O-])c1 (centres undefined)	7%	7%	-18%	i	0%	?
COc1ccc(CCNC(=O)C2CC(=O)N(c3ccc(C)cc3)C2)cc1OC (centres undefined)	-8%	16%	4%	i	-7%	i
COC(=O)[C@@]12C[C@@H](CC(=O)NCc3ccc(OC)c(OC)c3)C(=O)N(Cc3ccccc3)C1=CCC(C)(C)C2	-10%	-10%	.	i	.	i
O=C1C(=O)c2ccccc2C(O)=C1c1cccc([N+](=O)[O-])c1	?	-22%	23µM*	?	15%	?
COc1ccccc1C(c1nnnn1CCc1ccccc1)N1CCCCCC1 (centres undefined)	?	?	?	i	?	16µM*
CN(C)CC(=O)N1c2ccccc2CCc2ccc(NC(=O)c3ccc(N)cc3)cc21	3%	-5%	-3%	i	-3%	i
COc1ccc(OC)c(NC(=O)CSc2nnc(-c3ccncc3)s2)c1	1%	-8%	-1%	.	0%	.
COc1ccccc1NC(=S)N(Cc1ccco1)Cc1cc2cc(C)cc(C)c2[nH]c1=O	?	?	21µM*	6.5µM*	13µM*	2.9µM*
CC(C)COC(=O)N(C)C[C@@H]1OCc2cnnn2CCCC(=O)N([C@H](C)CO)C[C@@H]1C	6%	13%	.	i	.	i
SMILES	HT1080 IDH1KD tx	HT1080-NT tox	SW480 rerep	KB-3-1 tox	MCF10A rereplic	KB-V1 MDR tox
CC1(Cc2ccccc2C#N)C(=O)Nc2ccc(OC(F)(F)F)cc21 (centres undefined)	-8%	1%	.	i	.	i
CCc1ccc(NC(=O)CSc2ccc3nc(-c4ccc(OC)cc4)cn3n2)cc1	.	.	.	i	.	i
CC(C)N1CCN(Cc2ccc(OC3CCCC3)cc2)CC1CCO (centres undefined)	5%	-14%	3%	i	4.6µM*	i
CCCCCCc1cc2cc(S(=O)(=O)c3ccc(F)cc3)c(=O)oc2cc1O	?	?	4.6µM*	i	2.3µM*	?
CCOC(=O)Cc1csc(NC(=O)c2cc(C)c(C)s2)n1	7%	27%	-1%	?	0%	18µM*
CN(C)/C=C(\C#N)S(=O)(=O)C(C)(C)C	-4%	4%	18%	i	5.2µM*	i
CCOC(=O)c1sc2c(c1C)C(c1cccs1)C1=C(CCCC1=O)N2 (centres undefined)	?	-21%	?	?	9.2µM*	i
CN1OC[C@@H]2CN(Cc3ccc4c(c3)OCO4)[C@H](c3ccc(N4CCCCC4)cc3)C[C@@H]21	1%	-8%	.	i	.	i
Oc1[nH]c2ccccc2c1N=Nc1ccccn1	5%	12%	-5%	i	-3%	i
COc1cc(NS(=O)(=O)c2ccc(NC(=O)c3ccc(Cl)cc3Cl)cc2)nc(OC)n1	.	.	.	i	.	i
COC(=O)c1cn(C(=O)c2cc(C)cc(C)c2)c2ccccc12	0%	8%	-2%	i	14%	i
CC[C@]12c3[nH]c4cc(CCC(=O)N(C)C)ccc4c3CCN1C(=O)[C@@H](CC(=O)NCCCn1ccnc1)C[C@@H]2C(=O)N1CCN(C(=O)c2ccco2)CC1	8%	10%	-2%	i	-7%	i
O=C(NCc1ccccc1)c1ccc(CS(=O)(=O)Cc2ccccc2F)o1	12%	16%	-21%	i	-3%	16µM*
CCCCNC(=S)N(C)/N=C/c1ccc(OCC(=O)Nc2c(C)cc(C)cc2C)c(OC)c1	?	-27%	16µM*	i	18µM*	i
CCN(CC)c1ccc2c(Cl)c(Br)c(=O)oc2c1	21µM*	18µM*	?	?	?	?
CCOc1ccc(CCNC(=O)CN2C(=O)COc3ccc(S(=O)(=O)N4CCCCCC4)cc32)cc1	.	.	.	i	.	9.2µM*
CCCN(CC(=O)Nc1ccccc1OC)C(=O)C1CCCC1	-1%	-3%	-5%	i	0%	?
CC1(C)CC(=O)c2sc(NS(=O)(=O)c3ccc(Br)cc3)nc2C1	4%	8%	-31%	i	0.58µM*	i
O=C(COC(=O)c1cc([N+](=O)[O-])ccc1Cl)NCCc1ccccc1	16%	0%	-3%	i	2%	i
